BCLXL inh = inhibitors of human Bcl-xL, primary screen, biochemical, fluorescence polarization, HTS; hit rate 0.7% among 320,000; AID 2129, 2009; Bcl-2-like protein 1 (Homo sapiens), Q07817; GST-Bcl-xL / FITC-Bim BH3 peptide fluorescence polarization; inhibition, % at 10.9 µM;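 active means inhibition above the mean of all tested compounds plus 3 SD, cutoff set per campaign, cut at about 30% in these data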;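 further: inhibitors lower millipolarization by displacing the labeled peptide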
Target sequence (Q07817 whole entry, looked up): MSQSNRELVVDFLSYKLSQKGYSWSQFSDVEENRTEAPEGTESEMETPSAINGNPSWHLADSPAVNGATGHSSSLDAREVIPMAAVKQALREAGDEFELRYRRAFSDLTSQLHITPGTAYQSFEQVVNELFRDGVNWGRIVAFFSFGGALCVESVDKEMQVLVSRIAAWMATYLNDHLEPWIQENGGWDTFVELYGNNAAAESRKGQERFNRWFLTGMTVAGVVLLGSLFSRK
RTF Ca sens inh = cardiac RTF calcium sensitivity inhibitors, primary screen, biochemical, IANBD-TnC fluorescence, EC70 calcium. Troponin I, cardiac muscle (Homo sapiens) + Troponin T, cardiac muscle (Homo sapiens) + …. inhibition, % at 7.15 µM. hit rate 0.12% among 340,000. IANBD-labeled cardiac RTF, Ca2+ fluorescence;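 active means inhibition above the mean inhibition of all tested compounds plus 3 SD, cut at about 17% in these data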;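 further: assay run at fixed EC70 calcium of 1.6 mM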
GLD-1 TGE inh = GLD-1/TGE RNA complex disruptors, primary screen, biochemical, fluorescence polarization | Female germline-specific tumor suppressor gld-1 (Caenorhabditis elegans), Q17339 | purified GLD-1 + fluorescein TGE RNA | inhibition, % at 5.96 µM | hit rate 0.44% among 320,000 | AID 2280, 2010;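 active means percent inhibition above a per-plate cutoff, the plate mean of test compounds plus 3 SD, cut at about 30% in these data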
E coli Lon inh = inhibitors of E. coli Lon protease, primary screen, biochemical, fluorescence polarization; purified E. coli Lon protease; inhibition, % at 7.94 µM; hit rate 0.42% among 360,000; AID 602123, 2011; in the data active means inhibition above about 13%, passing the limit was not always enough
cardiac RTF act = cardiac RTF calcium sensitivity activators, primary screen, biochemical, IANBD-TnC fluorescence, EC20 calcium; Troponin I, cardiac muscle (Homo sapiens) + Troponin T, cardiac muscle (Homo sapiens) + …; IANBD-labeled TnC RTF fluorescence at EC20 calcium; 0% EC20 calcium, 100% full calcium; activation, % at 7.2 µM; hit rate 0.24% among 340,000; AID 493008, 2010;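 active means activation above the mean over all tested compounds plus 3 SD, cut at about 30% in these data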;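 further: rise in fluorescence read as greater calcium sensitivity of cardiac thin filaments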
eLon confirm = E. coli Lon protease inhibitor retest, confirmation, biochemical, fluorescence polarization | shares compounds with E coli Lon inh | purified E. coli Lon | inhibition, % at 7.94 µM | hit rate 31% among 1,400 | AID 602230, 2012; in the data active means inhibition above about 16%
Numbers stand for hits; 0 = inactive; - = not tested or not shown; + = active, no number. In the library only some 1.2% were active in any assay of this set; here they are far more common.

SMILES	BCLXL inh	RTF Ca sens inh	GLD-1 TGE inh	E coli Lon inh	cardiac RTF act	eLon confirm
COc1ccccc1-n1c(SCC(=O)NC2CCS(=O)(=O)C2)nc2ccccc2c1=O (stereo not given)	0	0	0	18.7	0	0
Cn1c(CNC(=O)Nc2cccc(Cl)c2)nnc1SCc1ccccc1	0	0	0	15	0	0
C=CCn1c(Sc2nc(C)cs2)nc2c1c(=O)[nH]c(=O)n2C	0	0	0	22.2	0	0
CC(=O)Nc1cc(-c2ccccc2N(C)C)cn2c(-c3ccc(S(C)(=O)=O)cc3)cnc12	-	-	-	+	-	55
Cc1noc(NS(=O)(=O)c2ccc(NC(=O)COc3ccccc3)cc2)c1C	0	0	0	0	0	-
CC12CCC(=O)N1C(C(=O)N1CCN(S(=O)(=O)c3ccc(F)c(F)c3)CC1)CS2 (stereo not given)	0	0	0	0	0	-
CCOC(=O)c1cc(OC)c2cccc(CN3CCC(C)(C(=O)NCCOC)C3)c2c1 (stereo not given)	-	-	-	97	-	46
COc1nnc(-c2ccc(C)c(S(=O)(=O)NC(C)(C)CO)c2)c2ccccc12	0	0	0	0	0	-
N#Cc1cnc(SCC(=O)N2CCCC2)nc1N	0	0	0	14	0	0
O=C(c1ccco1)N1CCN(C(=O)c2cc(-c3ccncc3)nc3ccc(Br)cc23)CC1	0	0	0	0	0	-
COc1ccc(CN2CCC(CO)(Cc3ccccc3C(F)(F)F)CC2)c(F)c1	0	0	0	20	0	0
CC(=O)NNC(=O)CCn1c2c(c3ccccc31)CCCC2	0	0	0	0	0	-
N#Cc1cc2c(nc1SCc1ccccc1)CCC2	0	0	0	0	0	-
CN(C)CCCn1c(=S)[nH]c2ccccc2c1=O	0	0	0	0	0	-
C[C@H](NC(=O)c1cc2c(cn1)[nH]c1ccccc12)C(=O)O	-	0	-	0	0	-
CC(=O)c1c(C)[nH]c(C(=O)OCC(=O)N(Cc2ccccc2)C(C)(C)C)c1C	-	0	-	71	0	0
CCOc1ccc2nc(SCC(=O)N3c4ccccc4Sc4ccccc43)sc2c1	0	0	0	0	0	-
NS(=O)(=O)c1ccc(NS(=O)(=O)c2ccc(C3CNC(=O)C3)cc2)cc1 (stereo not given)	0	0	0	19	0	0
C=CCn1c(CCc2ccccc2)nnc1SCC(=O)OC	0	0	0	0	0	-
C/C=C/c1ccc(OCCCNC(C)CC)c(OC)c1 (stereo not given)	0	0	0	0	0	-
Cc1cc(Cl)n2ncc(-c3ccccc3)c2n1	0	0	0	0	0	-
COc1cccc(C(=O)Nc2ccc(NC(=O)c3ccco3)c(Cl)c2)c1	0	0	0	0	0	-
Nc1ccc2c3c(cccc13)C(=O)N(c1ccccc1)C2=O	-	0	-	+	971.9	+
Cc1ccc(-n2c(C)cc(C(=O)CN3CCOCC3)c2C)cc1	0	0	0	18.9	0	0
CCOc1cccc(C2C(C(=O)c3ccc(C)o3)=C(O)C(=O)N2c2nccs2)c1 (stereo not given)	121	0	143	98	0	118
SMILES	BCLXL inh	RTF Ca sens inh	GLD-1 TGE inh	E coli Lon inh	cardiac RTF act	eLon confirm
COc1ccc(S(=O)(=O)c2c(O)c3ccc(C(=O)Nc4ccccc4Cl)cc3[nH]c2=O)cc1	0	0	0	25	0	0
Cc1ccc(F)cc1NS(=O)(=O)c1ccc(Cl)s1	0	0	0	0	0	-
COc1ccccc1N1CCN(C(=O)c2c(-c3c(F)cccc3Cl)noc2C)CC1	-	0	-	21	0	0
O=C(COC(=O)C1=Cc2ccccc2OC1)NCc1ccc(F)cc1	-	0	-	31	0	0
COc1ccccc1C(=O)COC(=O)COc1cccc2c1OC(C)(C)C2	0	0	0	0	0	-
Cc1ccc(/C=C2/C(=O)c3ccc(C(=O)O)cc3C2=O)o1	-	0	-	0	0	-
COc1ccc(CC2(CO)CCN(Cc3cnc(-c4ccccc4C)nc3)CC2)cc1	0	0	0	0	0	-
c1cc(CNc2ccc3c(c2)OCO3)ccn1	86	0	0	27	0	34
COc1ccc(C)cc1S(=O)(=O)NCC(c1ccc2c(c1)OCO2)N1CCOCC1 (stereo not given)	0	0	0	0	0	-
Nc1cccc(N2C(=O)c3cccc4c(N)ccc(c34)C2=O)c1	+	0	195.2	+	290.6	+
COc1cc(/C=C2\CCCc3c2nc2ccccc2c3C(=O)O)cc(OC)c1O	0	0	0	0	0	-
CCOCCCn1c(=S)[nH]c2cc(C(=O)N3CCN(C)CC3)ccc2c1=O	0	0	0	0	0	-
CCN(CC)S(=O)(=O)c1ccc(C(=O)NCc2ccc3c(c2)cc(C)n3C)cc1	0	0	0	0	0	-
CC1(C)CC(=O)C(C=Nc2ccc(O)c(N=CC3=C(O)CC(C)(C)CC3=O)c2)=C(O)C1	0	0	0	0	0	-
COc1ccc(C2OC34CCCCC3C(C#N)(C#N)C2(C#N)C(=N)O4)cc1 (stereo not given)	135.1	0	101.1	33.9	0	34.2
Cc1ccc(NC(=S)N=Nc2c(O)[nH]c3ccccc23)cc1	0	0	0	14.2	0	0
CCOC(=O)C1=C(C)OC(N)=C(C#N)C1c1cc(C)sc1C (stereo not given)	0	0	0	0	0	-
N#C/C(=C(/O)c1ccc(Br)s1)c1nc2ccccc2[nH]1	0	0	0	0	0	-
Cc1sc2ncnc(SCC(=O)Nc3nc(-c4ccc(F)c(F)c4)cs3)c2c1C	0	0	0	0	0	-
N#CCC(=O)N/N=C/c1ccc(OC2CSC2)cc1	0	0	0	25	0	0
COc1cc(C)c2c(c1C=O)Oc1c(c(C)c(O)c3c1C(O)OC3=O)OC2=O (stereo not given)	0	0	0	57	0	16
CCOc1ccc(CNC(=O)CN2C(=O)CSc3ccc(S(=O)(=O)N4CCOCC4)cc32)cc1OC	0	0	0	64	0	0
CCN(CC)C(=S)Nc1ccc(Cl)c(Cl)c1	0	0	0	17	0	32
Cc1ccc(/C=C/C(=O)O)cc1S(=O)(=O)NCC1CCCO1 (stereo not given)	0	0	0	0	0	-
Cc1cc(/C=N/NC(N)=S)c(O)c(/C=N/NC(N)=S)c1	+	0	189.0	+	166.4	189.3
Cc1cc(Cl)cc(Cl)c1OCCCCN(C)C	0	0	0	0	0	-
CC(C)CCCNc1nc(N2CCOCC2)nc(N2CCOCC2)n1	0	0	0	83.9	0	0
COc1ccc(OC)c2[nH]c(=O)c(CCNC(=O)c3ccc(Br)o3)cc12	0	0	0	0	0	-
CN1CCN(c2ccccc2NC(=O)c2ccc3c(c2)OCCO3)CC1	0	0	0	15.8	0	0
